The record followed here is the supplement of paper PMC11417369.

Whole data set: some 25,000 sequences, median “ln(normalized median fluorescence intensity)” near 7.1, cut for the highest 2% near 10. The entries come from a sample that favours the highest values as a whole.

The test system of this assay is PfSIP2 AP2 domain 1 (GST-tagged). Nature of the assay: gcPBM binding intensity (ln(normalized median fluorescence intensity)); higher = stronger DNA binding. The method, boiled down:
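GST-fused DNA-binding domains of P. falciparum, expressed in E. coli, were applied at about 25 μg on average for 1 h to an Agilent 4 × 180k array of primer-extended double-stranded 36-bp intergenic genomic probes and negative controls. Binding intensity is the highest Masliner-normalised natural-log median intensity across replicate spots of either probe orientation, measured with Alexa488 anti-GST antibody and a 488 nm scan.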
As for “AACTATTTTATTATATGTACTTACGAATTTATAAAA [XGTACX_site5262]”, the “gcPBM binding intensity (ln)” value is 7.04.

As for “TTTTATTTCTTTGCACCATTTTAAATACAAACAAAT [CACACA_negctrl_site1553]”, the “gcPBM binding intensity (ln)” value is 10.7.

Regarding “GCACAAATATATATATATATATATATATATATATAT [GTGCAC_negctrl_site661]”, the “gcPBM binding intensity (ln)” value is 9.36.

“TCAGATCCATAGAAGGTGCAAATAACAAAAATACAA [GTGCAC_site9610]”: the “gcPBM binding intensity (ln)” value was 10.9.

“TTTTTTTATATTATACGCACTAATATATATATATAT [XGTACX_negctrl_site40]”: the “gcPBM binding intensity (ln)” value came out at 8.94.

Take “ATTTTTTTTTTTTTATGTACATATTAAAAAAAATAT [XGTACX_site1829]”: the “gcPBM binding intensity (ln)” value was determined as 7.01.

In the case of “TTTTGTTTTAATTTTATTTGATTTTATTTGATTTAT [CACACA_negctrl_site692]”, the “gcPBM binding intensity (ln)” value was determined as 6.69.

Take “ATGAAATTTATATCATGTACATACAAGAGAAAAAAA [XGTACX_site3326]”: the “gcPBM binding intensity (ln)” value worked out at 7.

For “TATATATATATGTGCACACATAATAAAAAAAAAAAT [CACACA_site3831]”, the “gcPBM binding intensity (ln)” value was determined as 9.49.

Consider “AAATAAAAAGGGTGCACACAAAAATATATATATATA [CACACA_site1728]”, for which the “gcPBM binding intensity (ln)” value is 12.4.

On to “AATATAATATATTGCACACAAAAAGTGAATTATTCT [CACACA_site1684]”, for which the “gcPBM binding intensity (ln)” value was 7.12.

Regarding “TGAATTATAAATTATAGTACTTTATAATATGAACAT [XGTACX_site2317]”, the “gcPBM binding intensity (ln)” value was 6.81.

For “TGTATATAATCGAGTGCACACACAAAAAAAAAGTGA [CACACA_site8417]”, the “gcPBM binding intensity (ln)” value stood at 10.4.

As for “TATATATATAAAAGTTGTACAGTGTTTTATATAGTT [XGTACX_site7085]”, the “gcPBM binding intensity (ln)” value came out at 8.13.

Regarding “AATCAAAATTAATTAACACACAATTTTAATATTCTT [CACACA_site2063]”, the “gcPBM binding intensity (ln)” value was 6.79.

With TATGTTTTATATAAGATGCACTTTTGTTATGCTTCA, the “gcPBM binding intensity (ln)” value was determined as 8.55.

For TATATATATTTTTGTGTGCACTATAATATGAAAATA, the “gcPBM binding intensity (ln)” value amounted to 10.8.

For the sequence “TATGGTATATACAACACACACACATATGTATATATA [CACACA_site927]”, the “gcPBM binding intensity (ln)” value turned out to be 7.14.

For “AACAAGTTGCATGGTGCACACATGTATATATATCTA [CACACA_site2548]”, the “gcPBM binding intensity (ln)” value came out at 11.6.

With “ACATATGGCACATATGTACACACGTATAGATAATAT [CACACA_site2024]”, the “gcPBM binding intensity (ln)” value amounted to 7.19.

Regarding TATTTTTGGTTATGTGTGCACTATGAACAACAAAAT, the “gcPBM binding intensity (ln)” value worked out at 10.5.

As for TATATTTATATATTAGTGCACTTTTTGTTAATTTTT, the “gcPBM binding intensity (ln)” value was found to be 10.7.

Consider “ATTTTGTGTAGTGATGCATGTTATATATATATTTGA [TGCATGCA_site422]”, for which the “gcPBM binding intensity (ln)” value stood at 7.33.

For “ATATGGAATGATCATAGTACATAATTTAAAATTTTA [XGTACX_site3568]”, the “gcPBM binding intensity (ln)” value stood at 6.74.

Consider “AAGCGAATCTATATCACACACAAAAAAATCAGACTA [CACACA_site7072]”, for which the “gcPBM binding intensity (ln)” value was determined as 6.94.

As for AATATTCATATGCAGGTGCATTAATTTTTATTAATT, the “gcPBM binding intensity (ln)” value worked out at 10.4.

On to “TAATTAGCATAATACACATGCATACATTTATATATA [TGCATGCA_site542]”, for which the “gcPBM binding intensity (ln)” value came out at 7.01.

For TATATATATATATGAGTGCATATGTGTAATATAAAA, the “gcPBM binding intensity (ln)” value was 9.27.

With “TGTAGTCTGGAGAAAAGTACACAGTATCTGGTAGCT [XGTACX_site2012]”, the “gcPBM binding intensity (ln)” value was determined as 6.95.

Regarding “TCCTTTTGAACCCTTTTTCTCACAAGACCTTTATAT [TGCATGCA_negctrl_site413]”, the “gcPBM binding intensity (ln)” value was determined as 7.05.

Turning to “GTATATAATATTAGTGCACACACAAAAATGTACTAA [CACACA_site8112]”, the “gcPBM binding intensity (ln)” value is 10.9.
